Data reported in PubChem BioAssay.
Potency and affinity values are given separately. Inconclusive results are not listed. Calls of active or inactive are those of the source. The rule behind the calls is not given here.

Experiment: general cell-killing toxicity readout – plate reader, dry powder samples, cytotoxicity control for PAX8 inhibitor project, dose response (AID 743021)
Details: cell line, non-specific cytotoxicity counter-screen; series mostly up to 35 µM; activity change, negative = cytotoxicity: at the top concentration
With `O=C(C1CC1)N1C[C@@H]2N[C@H](C1)C2c1ccc(-c2ccccc2F)cc1` (some centres not stated) the “activity change, negative = cytotoxicity” value was -11.1% (inactive).
For `COc1ccc(S(=O)(=O)Nc2ccc3c(c2)C(=O)N([C@H](C)CO)C[C@H](C)[C@H](CN(C)Cc2ccc(C(F)(F)F)cc2)OCCCC[C@H](C)O3)cc1`, the “activity change, negative = cytotoxicity” value was 2.13% (inactive).
For `O=C(CCCN1C(=O)/C(=C/c2cccc(Br)c2)SC1=S)Nc1ccccn1`, the “activity change, negative = cytotoxicity” value was 8.35% (inactive).
For `Oc1ccc(Cc2ccccc2)c2cccnc12`, the “activity change, negative = cytotoxicity” value was 20.6% (inactive).
For `Cc1ccc2cccc(NS(=O)(=O)c3ccccc3)c2n1`, the “activity change, negative = cytotoxicity” value was -6.89% (inactive).
With `Cc1ccc(S(=O)(=O)N(C)C[C@@H]2Oc3cc(C#Cc4ccncc4)ccc3S(=O)(=O)N([C@H](C)CO)C[C@@H]2C)cc1` the “activity change, negative = cytotoxicity” value was 7.15% (inactive).
For `Cc1ccc(S(=O)(=O)Nc2ccc3c(c2)nc(CCN2CCCC2)n3C)cc1`, the outcome was “inactive”.
In the case of `C[C@@H]1CCCCO[C@H](CN(C)Cc2ccc(C(F)(F)F)cc2)[C@H](C)CN([C@@H](C)CO)C(=O)c2cc(NS(=O)(=O)c3ccc(F)cc3)ccc2O1`, the “activity change, negative = cytotoxicity” value is reported as -12.5% (inactive).
In the case of `O=C(NCCc1ccccc1)c1ccc2c(c1)OCCCO2`, the “activity change, negative = cytotoxicity” value is reported as 14.6% (inactive).
In the case of `O=C1/C(=C/c2ccccc2F)SC(=S)N1CC(=O)N1CCCCC1c1cccnc1` (configuration not stated), the “activity change, negative = cytotoxicity” value is reported as 32.7% (inactive).
With `C[C@H](CO)N1C[C@H](C)[C@@H](CN(C)Cc2ccc(Cl)c(Cl)c2)Oc2ccc(NS(=O)(=O)c3ccccc3)cc2CC1=O` the “activity change, negative = cytotoxicity” value was 12.2% (inactive).
With `O=C(Nc1ccc(F)cc1)N1CCCCN2[C@@H](CO)[C@@H](c3ccc(C#Cc4ccccc4)cc3)[C@@H]2C1` the “activity change, negative = cytotoxicity” value was -27.8% (inactive).
With `CCN(CC)CCCNc1nc2ccccc2c2[nH]c3ccc(OC)cc3c12` the “activity change, negative = cytotoxicity” value was 6.11% (inactive).
With `C[C@@H]1CN([C@H](C)CO)C(=O)c2cc(NC(=O)Nc3ccccc3)ccc2O[C@@H](C)CCCCO[C@@H]1CN(C)Cc1ccc(C(F)(F)F)cc1` the “activity change, negative = cytotoxicity” value was -18.4% (inactive).
In the case of `Cc1ccc(-c2csc(NC3OC(=O)c4ccccc43)n2)cc1` (configuration not stated), the “activity change, negative = cytotoxicity” value is reported as -3.57% (inactive).
With `COc1cc(/C=C2\SC(=S)N(CCC(=O)N3CCCCC3)C2=O)cc(OC)c1OC` the outcome was “inactive”.
In the case of `Cc1ccccc1S(=O)(=O)N1CC[C@@H]2[C@H](CO)Nc3ccc(-c4cccc(F)c4)cc3[C@@H]21`, the “activity change, negative = cytotoxicity” value is reported as -11% (inactive).
In the case of `CN(C)CCN(C(=O)/C=C/c1cccs1)c1nc2c(F)cc(F)cc2s1`, the “activity change, negative = cytotoxicity” value is reported as 5.08% (inactive).
In the case of `Cc1noc(C)c1S(=O)(=O)Nc1ccc2c(c1)C(=O)N([C@H](C)CO)C[C@H](C)[C@@H](CN(C)C(=O)Nc1ccc(C(F)(F)F)cc1)OCCCC[C@H](C)O2`, the “activity change, negative = cytotoxicity” value is reported as -4.33% (inactive).
With `Cc1ccc(S(=O)(=O)Nc2ccc3c(c2)C(=O)N([C@@H](C)CO)C[C@@H](C)[C@H](CN(C)Cc2ccc(C(F)(F)F)cc2)OCCCC[C@H](C)O3)cc1` the “activity change, negative = cytotoxicity” value was -2.98% (inactive).
With `COc1ccccc1C#Cc1ccc2c(c1)O[C@H](CN(C)Cc1cccnc1)[C@H](C)CN([C@@H](C)CO)S2(=O)=O` the “activity change, negative = cytotoxicity” value was -13.4% (inactive).
In the case of `Cc1cc(C)c2sc(NNC(=O)c3ccc(S(=O)(=O)N4CCc5ccccc5C4)cc3)nc2c1`, the outcome is reported as “inactive”.

Experiment: IGROV1 cell killing – plate reader, dry powder samples, PAX8 inhibitor project, dose response (AID 743043);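 note: more negative means fewer viable cells or more cytotoxicity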
Details: IGROV1 ovarian cancer cell cytotoxicity; series mostly up to 35 µM; activity change, negative = cytotoxicity: at the top concentration
With `COc1ccc(S(=O)(=O)N(C)C[C@H]2OCCCC[C@H](C)Oc3ccc(NS(=O)(=O)c4ccc(F)cc4)cc3C(=O)N([C@@H](C)CO)C[C@@H]2C)cc1` the “activity change, negative = cytotoxicity” value was -14.5% (inactive).
For `C[C@@H]1CN([C@H](C)CO)C(=O)c2cc(NC(=O)Nc3ccc(C(F)(F)F)cc3)ccc2O[C@@H](C)CCCCO[C@@H]1CN(C)C(=O)c1ccccc1`, the “activity change, negative = cytotoxicity” value was -28.5% (inactive).
In the case of `C[C@H](CO)N1C[C@H](C)[C@@H](CN(C)C(=O)C2CCCCC2)OCCCC[C@H](C)Oc2ccc(NS(=O)(=O)c3ccc(Cl)cc3)cc2C1=O`, the “activity change, negative = cytotoxicity” value is reported as -15.8% (inactive).
With `Cc1ccc(S(=O)(=O)N(C)C[C@@H]2Oc3cc(C#Cc4ccncc4)ccc3S(=O)(=O)N([C@H](C)CO)C[C@H]2C)cc1` the “activity change, negative = cytotoxicity” value was -14.2% (inactive).
With `CN1c2ccc(-c3ccccc3)cc2[C@H]2[C@H](CCN2C(=O)NC2CCCCC2)[C@@H]1CO` the “activity change, negative = cytotoxicity” value was -18.2% (inactive).
In the case of `COc1ccc(CN(C)C[C@H]2OCCCC[C@@H](C)Oc3ccc(NC(=O)Nc4ccc(F)cc4)cc3C(=O)N([C@@H](C)CO)C[C@@H]2C)cc1`, the “activity change, negative = cytotoxicity” value is reported as -33% (inactive).
With `CO[C@@H]1CN(C)C(=O)c2cc(NC(=O)c3ccc(-c4ccccc4)cc3)ccc2OC[C@H](C)NC[C@H]1C` the “activity change, negative = cytotoxicity” value was -20% [at 30 µM] (inactive).
With `COc1ccc(S(=O)(=O)Nc2ccc3c(c2)CC(=O)N([C@@H](C)CO)C[C@@H](C)[C@@H](CN(C)Cc2ccc(-c4ccccc4)cc2)O3)cc1` the “activity change, negative = cytotoxicity” value was 12.3% (inactive).
For `COc1ccc(S(=O)(=O)Nc2ccc3c(c2)C(=O)N([C@H](C)CO)C[C@H](C)[C@H](CN(C)Cc2ccc(C(F)(F)F)cc2)OCCCC[C@H](C)O3)cc1`, the “activity change, negative = cytotoxicity” value was -28.4% (inactive).
With `Cc1ccc(S(=O)(=O)N(C)C[C@@H]2Oc3cc(C#Cc4ccncc4)ccc3S(=O)(=O)N([C@H](C)CO)C[C@@H]2C)cc1` the “activity change, negative = cytotoxicity” value was -26.8% (inactive).
For `Cc1ccc(S(=O)(=O)Nc2ccc3c(c2)nc(CCN2CCCC2)n3C)cc1`, the “activity change, negative = cytotoxicity” value was 19% [at 50 µM] (inactive).
In the case of `Cc1ccc(S(=O)(=O)Nc2ccc3c(c2)CC(=O)N([C@@H](C)CO)C[C@H](C)[C@@H](CN(C)C(=O)Nc2ccc(C(F)(F)F)cc2)O3)cc1`, the “activity change, negative = cytotoxicity” value is reported as 7.53% (inactive).
For `CC(C)CC#Cc1ccc2c(c1)O[C@H](CN(C)Cc1ccc(C(=O)O)cc1)[C@@H](C)CN([C@H](C)CO)S2(=O)=O`, the “activity change, negative = cytotoxicity” value was 16.5% (inactive).
With `O=C1/C(=C/c2ccccc2F)SC(=S)N1CC(=O)N1CCCCC1c1cccnc1` (configuration not stated) the “activity change, negative = cytotoxicity” value was 20.1% [at 50 µM] (inactive).
For `C[C@H](CO)N1C[C@H](C)[C@@H](CN(C)Cc2ccc(Cl)c(Cl)c2)Oc2ccc(NS(=O)(=O)c3ccccc3)cc2CC1=O`, the “activity change, negative = cytotoxicity” value was -14.1% (inactive).
In the case of `Cc1ccc(-c2csc(NC3OC(=O)c4ccccc43)n2)cc1` (configuration not stated), the “activity change, negative = cytotoxicity” value is reported as 7.94% [at 50 µM] (inactive).
In the case of `Cc1ccccc1S(=O)(=O)N1CC[C@@H]2[C@H](CO)Nc3ccc(-c4cccc(F)c4)cc3[C@@H]21`, the “activity change, negative = cytotoxicity” value is reported as -11.3% (inactive).
With `Cc1noc(C)c1S(=O)(=O)Nc1ccc2c(c1)C(=O)N([C@H](C)CO)C[C@H](C)[C@@H](CN(C)C(=O)Nc1ccc(C(F)(F)F)cc1)OCCCC[C@H](C)O2` the “activity change, negative = cytotoxicity” value was -3.74% (inactive).
For `Cc1ccc(S(=O)(=O)Nc2ccc3c(c2)C(=O)N([C@@H](C)CO)C[C@@H](C)[C@H](CN(C)Cc2ccc(C(F)(F)F)cc2)OCCCC[C@H](C)O3)cc1`, the “activity change, negative = cytotoxicity” value was 0.173% (inactive).
For `COc1ccccc1C#Cc1ccc2c(c1)O[C@H](CN(C)Cc1cccnc1)[C@H](C)CN([C@@H](C)CO)S2(=O)=O`, the “activity change, negative = cytotoxicity” value was -4.39% (inactive).
